# Compound activity as filed in PubChem BioAssay.
# Rows were chosen to be rich in hits. Some 3.7% of all compounds tested hit in one or more screens of this group.
# MazF activator: increases E. coli MazEF RNase cleavage of RNA. P0AE70. hit rate 0.32% among 350,000. FAM/BHQ RNA-DNA oligo cleavage fluorescence, 5 h. activation, % at 20 µM; in the data active = activation above about 50%
# BoNT F protease: inhibitors of Botulinum neurotoxin F light chain protease; Multiplex microsphere protease cleavage assay, flow cytometry; inhibition, % at 10 µM; hit rate 0.22% among 360,000; AID 588497; in the data active = inhibition above about 35%, passing the limit was not always enough; inconclusive = no clear call, values can overlap the other calls; also: plate controls were buffer without enzyme for full effect and enzyme alone for no effect
# Anthrax LF prot: anthrax lethal factor protease inhibition. multiplex microsphere protease cleavage assay, LF. inhibition, % at 10 µM. hit rate 0.12% among 360,000. AID 588501; also: plate controls were buffer without enzyme for full effect and enzyme alone for no effect
# Bead autofluor: flagged as autofluorescent in microsphere protease counterscreen. AID 624483. hit rate 3.1% among 360,000. fluorescence intensity (no concentration beside the values). compound autofluorescence counterscreen, microsphere flow cytometry; stronger effect = higher value; in the data active = fluorescence intensity above about 16000; inconclusive = no clear call, values can overlap the other calls
# BoNT A protease: blocks Botulinum neurotoxin A light chain protease; multiplex microsphere protease substrate cleavage, flow cytometry; inhibition, % at 10 µM; hit rate 0.17% among 360,000; also: plate controls were buffer without enzyme for full effect and enzyme alone for no effect
# * hit, by the source's call; i = inactive; ? = inconclusive; / = no result given. Rule as the data show it, unless noted: active = inhibition above about 30%; inconclusive = no clear call, values can overlap the other calls; inactive = below that.
SMILES,MazF activator,BoNT F protease,Anthrax LF prot,Bead autofluor,BoNT A protease
CCC(=O)n1nc(-c2ccccc2)nc1SCC(=O)Nc1ccc(C)cc1,-13,-3,-1,21542*,-1
COc1ccc(Cl)cc1NC(=S)NCc1ccco1,-4,-3,0,23985*,-2
O=C(Nc1ccc2nsnc2c1)c1ccc2c(c1)OCO2,14,-6,-3,23719*,-2
O=S(=O)(c1ccc(Cl)cc1)N1CCNCC1,3,-9,-6,3776,-2
COc1ccc(CCNC(=O)c2cccc(S(=O)(=O)NC(C)c3ccccc3)c2)cc1 (centres undefined),4,3,-3,?,3
CSc1ccccc1NS(=O)(=O)c1cccc2nonc12,4,0,-4,5487,1
CCOC(=O)c1ccc(NC(=O)Cn2nnc(-c3ccccc3)n2)cc1,5,?,-6,3822,-1
Cc1cc2c(cc1S(=O)(=O)N1CC(C)CC(C)C1)OCC(=O)N2 (centres undefined),6,-9,-1,6520,-1
O=[N+]([O-])c1ccc(N2CCCCCC2)c2nonc12,i,115*,26,14674,53*
Cc1cc(Br)ccc1NC(=O)CNC(=O)CSc1n[nH]c(N)n1,-8,40*,-9,3808,1
O=C1/C(=C\c2cc(Cl)c(O)c(Cl)c2)SC(=S)N1Cc1ccccc1,-440,-8,18,17886*,-12
Cc1cc(NS(=O)(=O)c2ccc(NC(=O)COc3ccccc3Cl)cc2)no1,-5,-9,-4,24447*,-4
Cc1c(C(=O)Nc2ccccc2-c2ccccc2)cccc1[N+](=O)[O-],-4,3,-10,20236*,4
O=C(NC1CCCC1)C(c1ccc(F)cc1)N(Cc1ccccc1)C(=O)c1csnn1 (centres undefined),7,-11,-1,3628,-2
O=C(O)c1ccccc1C(=O)c1ccc2oc(=O)[nH]c2c1,-7,4,3,3993,0
CC(C)(C)c1ccc(C(=O)O)c(C(=O)c2ccc(C(=O)O)cc2)c1,-16,-5,8,3877,1
COc1ccc(NC(=O)c2oc3ccccc3c2NC(=O)c2ccc3c(c2)OCO3)cc1,0,-2,-3,22577*,2
Cc1nn(Cc2ccc(Cl)cc2)c(C)c1NC(=O)c1cc(-c2ccc3c(c2)OCO3)on1,-32,-9,-4,10100,-2
O=C(CN1C(=O)C2CCCCC2C1=O)OCC(=O)c1ccc(Cl)s1 (centres undefined),2,-8,-7,4583,-1
CCn1c(SCC(=O)Nc2ccccc2C(=O)OC)nnc1-c1ccc(N)cc1,-2,-2,1,23878*,0
Cc1ccc(/C(O)=C2\C(=O)C(=O)N(CCN(C)C)C2c2ccccc2F)cc1 (centres undefined),7,0,-6,20048*,?
COC(=O)c1cc(NC(=O)CC2NC3CCCCC3NC2=O)cc(C(=O)OC)c1 (centres undefined),4,-2,-9,22818*,1
O=C(Nc1ccc(Cl)cc1)N1CCC(c2nc(-c3ccc(F)cc3)no2)CC1,23,-4,-2,24171*,-2
Cc1ccc(S(=O)(=O)CCC(=O)N2CCN(c3ccc(Cl)cc3)CC2)cc1,-2,-3,-2,17240*,-2
Cc1csc(=O)n1CC(=O)OCC(=O)NCc1ccc(Cl)cc1Cl,-3,/,/,/,/
SMILES,MazF activator,BoNT F protease,Anthrax LF prot,Bead autofluor,BoNT A protease
COc1cccc(N2CC(NC(=O)C(=O)c3c[nH]c4ccccc34)CC2=O)c1 (centres undefined),4,/,/,/,/
Cc1ccc(NC(=O)CN2CCN(C(=O)C3CCCO3)CC2)c(C)c1 (centres undefined),5,4,3,5204,1
CN1C(=O)C(O)(CC(=O)c2cccnc2)c2ccccc21 (centres undefined),10,-5,-3,23918*,-3
CC1(C)C(=O)Nc2ccccc2N1C(=O)COC(=O)c1cccnc1,5,-2,-7,3132,-1
CCOC(=O)c1cnn(-c2ccccc2)c1NC(=O)c1ccc(C)cc1,6,-6,-2,23981*,-1
Cc1ccc(CNC(=O)c2c(C)cc(=O)oc2C)cc1,4,3,-3,10776,-1
COc1ccc(N2C(=O)CC(N3CCN(c4ccc(Cl)cc4)CC3)C2=O)cc1 (centres undefined),9,23,-9,3480,0
c1ccc(OCCCCN2CCOCC2)cc1,7,1,-2,16576*,-1
COC(=O)c1sc2nc(SCc3cccc(F)c3)n(N)c(=O)c2c1C,133*,-2,0,9241,-1
Nc1ncc(Br)cc1S(=O)(=O)NCCc1ccccc1,3,4,0,5074,0
